# Reference: PubChem BioAssay AID1014 (NMMLSC, 2008)
# Activity calls are given as the source filed them. Rule as the data show it: active = inhibition of mean fluorescence above about 33%; inactive = the rest.
# Test: blockers of bacterial quorum-sensing reporter fluorescence – flow cytometry, SAR analogs, SAR follow-up (AID 1014);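 also: Staphylococcus aureus RN6390 with RNAIII-GFP reporter stimulated by AIP; bacteria incubated with compound for 3 hours at 37 °C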
# Settings: at 20 µM, stronger effect = higher value; inhibition of percent positive cells: measured here: percent reporter-positive cells
SMILES,inhibition of mean fluorescence,inhibition of percent positive cells [%]
CC1CCCN(C(C(=O)Nc2ccc(C(C)C)cc2)c2ccc3c(c2)OCO3)C1 (centres undefined),23.8% (inactive),0.5
CCOC(=O)c1c(COc2ccccc2)oc2ccc(O)cc12,-1.1% (inactive),-0.9
NC1=NC(=O)CC(C(=O)Nc2ccccc2)S1 (centres undefined),-19.2% (inactive),-0.6
CCc1ccc(Nc2nc3c(S(=O)(=O)c4ccccc4)nnn3c3ccccc23)cc1,20.8% (inactive),-1.2
CCc1ccc(Nc2nc3c(S(=O)(=O)c4ccc(Br)cc4)nnn3c3ccccc23)cc1,-16.7% (inactive),0
O=C(Nc1ccc2c(c1)OCO2)C(c1ccc(Cl)cc1)N1CCC2(CC1)OCCO2 (centres undefined),-0.5% (inactive),-0.8
COc1ccc(S(=O)(=O)c2nnn3c2nc(Nc2ccccc2C)c2ccccc23)cc1,-17.1% (inactive),0.4
CCc1c(C(=O)c2ccc(C)cc2)oc2ccc3c(C)cc(=O)oc3c12,10.8% (inactive),-0.1
Cc1ccccc1Nc1c(F)c(F)c(F)c(F)c1C(=O)O,-18.8% (inactive),-1.9
O=C(NCC(c1cccnc1)N1CCN(c2ccccc2)CC1)c1ccccc1F (centres undefined),-31.8% (inactive),-1.7
O=C(O)c1cc([N+](=O)[O-])cc([N+](=O)[O-])c1Nc1ccc(Cl)cc1,-16.3% (inactive),0.2
O=C(NCC(c1cccnc1)N1CCN(c2ccccc2F)CC1)c1ccc(F)cc1 (centres undefined),11.5% (inactive),-1.8
CCOc1ccc(Nc2nc3c(S(=O)(=O)c4ccccc4)nnn3c3ccccc23)cc1,-16.3% (inactive),-0.2
CC(C)c1ccc(NC(=O)C(c2ccc3c(c2)OCO3)N2CCOCC2)cc1 (centres undefined),2.7% (inactive),-0.1
CCOC(=O)c1c(-c2ccccc2)oc2ccc(O)cc12,13.3% (inactive),-0.9
O=C(Nc1ccc2c(c1)OCCO2)C(c1ccccc1)N1CCOCC1 (centres undefined),9.5% (inactive),2.3
O=C(NCC(c1cccnc1)N1CCc2ccccc2C1)c1ccc(F)c(F)c1 (centres undefined),-6.4% (inactive),-0.1
N#Cc1c(NC(=O)COC(=O)c2c3c(nc4ccccc24)CCCC3)sc2c1CCCC2,-13.5% (inactive),-0.1
CCc1ccc(S(=O)(=O)c2n[nH]n3c2nc(=O)c2ccccc23)cc1,87.7% (active),53.5
CCOC(=O)c1c(C)oc2cc(Br)c(O)c(C=O)c12,-4.5% (inactive),2.9
CCOC(=O)c1c(C)oc2cc(Br)c(O)c(Br)c12,55.9% (active),0.7

SMILES,inhibition of mean fluorescence,inhibition of percent positive cells [%]
O=C(O)c1ccccc1Nc1cccc2c1C(=O)c1ccccc1C2=O,58.7% (active),10
CC1CCN(CCC(=O)Nc2ccc3c(c2)OCO3)CC1,10% (inactive),1.6
CN1CCN(C(C(=O)NC2CCCCC2)c2cc3c(cc2[N+](=O)[O-])OCO3)CC1 (centres undefined),-5.8% (inactive),-0.4
COc1ccc(C(=O)NCC(c2cccnc2)N2CCN(c3ccc(F)cc3)CC2)cc1OC (centres undefined),3.4% (inactive),0
CC(NC(=O)c1cccc(F)c1)C(c1cccs1)N1CCN(c2ccccc2F)CC1 (centres undefined),16.4% (inactive),0.2
O=C(CN1C(=O)c2ccccc2C1=O)N=C1NC(=O)CS1,3.2% (inactive),-1.2
O=C(O)c1ccccc1Nc1cn2ncc([N+](=O)[O-])c2c(=O)[nH]1,-1.7% (inactive),-0.3
CC(C)c1ccc(NC(=O)C(c2ccc3c(c2)OCO3)N2CCN(C(=O)c3ccco3)CC2)cc1 (centres undefined),-33.9% (inactive),-1.4
O=C(Nc1ccc2c(c1)OCO2)C(c1ccc(Cl)cc1)N1CCN(C(=O)c2ccco2)CC1 (centres undefined),2.2% (inactive),-0.3
COc1ccccc1N1CCN(C(CNC(=O)c2ccc(F)cc2)c2cccnc2)CC1 (centres undefined),6.4% (inactive),-1.7
O=C(NCC(c1cccnc1)N1CCN(c2ccccc2F)CC1)c1cccs1 (centres undefined),19.5% (inactive),-0.4
O=C(NCC(c1cccnc1)N1CCN(Cc2ccccc2)CC1)c1ccccc1 (centres undefined),12.3% (inactive),-0.4
O=C(NCC(c1cccnc1)N1CCN(c2ccc(F)cc2)CC1)c1ccc(F)cc1 (centres undefined),-11.6% (inactive),-0.2
COc1ccc(CC(=O)Nc2oc(-c3ccccc3)c(-c3ccccc3)c2C#N)cc1OC,20% (inactive),-0.5
COc1ccc(NC(=O)C(c2cc3c(cc2[N+](=O)[O-])OCO3)N2CCCC(C)C2)cc1 (centres undefined),29.6% (inactive),-0.9
Cc1ccc(Nc2c(F)c(F)c(F)c(F)c2C(=O)O)cc1,9.9% (inactive),-0.2
O=C(NC1CCCC1)C(c1cc2c(cc1[N+](=O)[O-])OCO2)N1CCCC1 (centres undefined),-3.7% (inactive),-0.1
CC(=O)Nc1ccc(Nc2nc3c(S(=O)(=O)c4ccccc4)nnn3c3ccccc23)cc1,-8% (inactive),3.3
O=C(NCC(c1cccnc1)N1CCc2ccccc21)c1ccc(F)c(F)c1 (centres undefined),19.9% (inactive),-0.3
CCOC(=O)c1c(-c2cc(Br)c(OC)c(Br)c2)oc2ccc(O)cc12,-2.7% (inactive),-0.6
O=C(O)c1c(F)c(F)c(F)c(F)c1Nc1cccc(C(F)(F)F)c1,6% (inactive),-0.1
